About 83,000 compounds went through this panel and 20% of them were active in at least one assay; those are over-represented in the sample as a whole.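 In brief: 96-well plates, 48 h treatment, single concentration, percent growth endpoint.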 Unmarked numbers belong to inactive results. Activity calls are given as the source filed them. Rule for the calls: active = growth percent below 10; inactive = the rest.
Columns and labels:
Experiment in all cases: NCI-60 one-dose screen, 48 h (100 = growth as untreated, 0 = no growth, -100 = all killed)
Conditions in all cases: 10 µM unless noted
SK-MEL-2 melanoma = system: SK-MEL-2 melanoma
EKVX NSCLC = system: EKVX NSCLC
SN12C renal = system: SN12C renal
UO-31 renal = system: UO-31 renal
TK-10 renal = system: TK-10 renal
ACHN renal = system: ACHN renal
CAKI-1 renal = system: CAKI-1 renal
A498 renal = system: A498 renal
CCRF-CEM leukemia = system: CCRF-CEM leukemia
MOLT-4 leukemia = system: MOLT-4 leukemia

## COc1ccc(C(=O)COc2cccc(/C=C3\CSc4ccc(C)cc4C3=O)c2)cc1
SK-MEL-2 melanoma
  growth: 79.5%
EKVX NSCLC
  growth: 106%
SN12C renal
  growth: 91.7%
UO-31 renal
  growth: 78.5%
TK-10 renal
  growth: 101%
ACHN renal
  growth: 101%
CAKI-1 renal
  growth: 91.6%
A498 renal
  growth: 112%
CCRF-CEM leukemia
  growth: -9.38% (active)
MOLT-4 leukemia
  growth: -7.35% (active)

## O=C(Nc1ccccc1)Oc1cccc2cccnc12
SK-MEL-2 melanoma
  growth: 93.9%
EKVX NSCLC
  growth: 82.2%
SN12C renal
  growth: 94.9%
UO-31 renal
  growth: 68.1%
TK-10 renal
  growth: 104%
ACHN renal
  growth: 84.7%
CAKI-1 renal
  growth: 93.9%
A498 renal
  growth: 119%
CCRF-CEM leukemia
  growth: 7.23% (active)
MOLT-4 leukemia
  growth: 55.3%

## COc1cccc(C2C3=C(COC3=O)N(CCO)c3cc4c(cc32)OCO4)c1 (centres undefined)
SK-MEL-2 melanoma
  growth: 33%
EKVX NSCLC
  growth: 36.2%
SN12C renal
  growth: 46.7%
UO-31 renal
  growth: 57.7%
TK-10 renal
  growth: 59.8%
ACHN renal
  growth: 48.4%
CAKI-1 renal
  growth: 30%
A498 renal
  growth: -5.85% (active)
CCRF-CEM leukemia
  growth: 21.3%
MOLT-4 leukemia
  growth: 27.1%

## O=C1NC(=S)S/C1=C\c1cccc([N+](=O)[O-])c1
SK-MEL-2 melanoma
  growth: 103%
EKVX NSCLC
  growth: 90.4%
SN12C renal
  growth: 94.1%
UO-31 renal
  growth: 65.1%
TK-10 renal
  growth: 107%
ACHN renal
  growth: 89.2%
CAKI-1 renal
  growth: 87.5%
A498 renal
  growth: 96.1%
CCRF-CEM leukemia
  growth: 78.2%
MOLT-4 leukemia
  growth: 85.5%

## Cc1cc(=O)c2c(C)ccc(C)c2[nH]1
SK-MEL-2 melanoma
  growth: 104%
EKVX NSCLC
  growth: 102%
SN12C renal
  growth: 101%
UO-31 renal
  growth: 86.8%
TK-10 renal
  growth: 108%
ACHN renal
  growth: 102%
CAKI-1 renal
  growth: 108%
A498 renal
  growth: 108%
CCRF-CEM leukemia
  growth: 102%
MOLT-4 leukemia
  growth: 100%

## Cc1cc[n+](CCc2ccccc2)cc1
SK-MEL-2 melanoma
  growth: 107%
EKVX NSCLC
  growth: 80.6%

## O=[N+]([O-])c1ccc(C=C2C(Cl)=C(Cl)C(Cl)=C2Cl)cc1
SK-MEL-2 melanoma
  growth: 102%
EKVX NSCLC
  growth: 91.6%
SN12C renal
  growth: 52.3%
UO-31 renal
  growth: -19.8% (active)
TK-10 renal
  growth: 28.3%
ACHN renal
  growth: 45.5%
CAKI-1 renal
  growth: 53%
A498 renal
  growth: 104%
CCRF-CEM leukemia
  growth: 15.7%
MOLT-4 leukemia
  growth: 5.43% (active)

## Cc1nc(-c2ccccc2)cc2c(O)c(C(=O)N/N=C/Cc3ccccc3)[nH]c(=O)c12
SK-MEL-2 melanoma
  growth: 102%
EKVX NSCLC
  growth: 103%
SN12C renal
  growth: 104%
UO-31 renal
  growth: 95.1%
TK-10 renal
  growth: 109%
ACHN renal
  growth: 104%
CAKI-1 renal
  growth: 111%
A498 renal
  growth: 94.5%
CCRF-CEM leukemia
  growth: 92.4%
MOLT-4 leukemia
  growth: 90.5%

## Cc1nc(NN)c([N+](=O)[O-])c(NN)n1
SK-MEL-2 melanoma
  growth: 104%
EKVX NSCLC
  growth: 112%
SN12C renal
  growth: 103%
UO-31 renal
  growth: 94.5%
TK-10 renal
  growth: 118%
ACHN renal
  growth: 110%
CAKI-1 renal
  growth: 99.1%
A498 renal
  growth: 142%
CCRF-CEM leukemia
  growth: -28.1% (active)
MOLT-4 leukemia
  growth: 89.6%

## Cc1nc2nc(C(F)(F)F)[nH]c2nc1C
SK-MEL-2 melanoma
  growth: 115%
EKVX NSCLC
  growth: 89.5%
SN12C renal
  growth: 95.4%
UO-31 renal
  growth: 101%
TK-10 renal
  growth: 104%
ACHN renal
  growth: 110%
CAKI-1 renal
  growth: 98.3%
A498 renal
  growth: 98.7%
MOLT-4 leukemia
  growth: 113%

## Cc1ccc(C2SCC(=O)N2NC(=O)c2[nH]c3ccc(F)cc3c2-c2ccccc2)cc1 (centres undefined)
SK-MEL-2 melanoma
  growth: 97.6%
EKVX NSCLC
  growth: 84.4%
SN12C renal
  growth: 95.8%
UO-31 renal
  growth: 75.1%
TK-10 renal
  growth: 108%
ACHN renal
  growth: 89.9%
CAKI-1 renal
  growth: 77.1%
A498 renal
  growth: 86.5%
CCRF-CEM leukemia
  growth: 89.1%
MOLT-4 leukemia
  growth: 69.2%

## Cc1cc(C)c(S(=O)O)c(C)c1
SK-MEL-2 melanoma
  growth: 97.8%
EKVX NSCLC
  growth: 105%
SN12C renal
  growth: 108%
UO-31 renal
  growth: 110%
TK-10 renal
  growth: 104%
ACHN renal
  growth: 103%
CAKI-1 renal
  growth: 99%
A498 renal
  growth: 92.7%
CCRF-CEM leukemia
  growth: 94%
MOLT-4 leukemia
  growth: 109%

## O=C(c1ccccc1)C(Br)C(Br)c1cccc([N+](=O)[O-])c1 (centres undefined)
SK-MEL-2 melanoma
  growth: 69.8%
EKVX NSCLC
  growth: 101%
SN12C renal
  growth: 67.1%
UO-31 renal
  growth: -74.8% (active)
TK-10 renal
  growth: -25.4% (active)
ACHN renal
  growth: -87.9% (active)
CAKI-1 renal
  growth: -25.5% (active)
A498 renal
  growth: 48.2%
CCRF-CEM leukemia
  growth: -15.7% (active)
MOLT-4 leukemia
  growth: 3.67% (active)

## COc1cc(-c2nc3ccccc3o2)cc(CN2CCN(c3ccccc3)CC2)c1O
SK-MEL-2 melanoma
  growth: 75%
EKVX NSCLC
  growth: 71.8%
SN12C renal
  growth: 66.2%
UO-31 renal
  growth: 43.8%
TK-10 renal
  growth: 117%
ACHN renal
  growth: 73.6%
CAKI-1 renal
  growth: 84.9%
A498 renal
  growth: 77.6%
MOLT-4 leukemia
  growth: 92.5%

## CCCCOC(=O)C1OC(Oc2ccc3c(C)cc(=O)oc3c2)[C@@H](OC(C)=O)C(OC(C)=O)C1OC(C)=O (some centres undefined)
SK-MEL-2 melanoma
  growth: 103%
EKVX NSCLC
  growth: 89.5%
SN12C renal
  growth: 99.6%
UO-31 renal
  growth: 87.1%
TK-10 renal
  growth: 99.2%
ACHN renal
  growth: 101%
CAKI-1 renal
  growth: 94.1%
CCRF-CEM leukemia
  growth: 94.1%
MOLT-4 leukemia
  growth: 107%

— PubChem BioAssay (NCI)
